Results filed as inconclusive are left out. Where a call stands in place of a potency, no number is given. Calls of active or inactive are those of the source. Calls come from the whole dose curve; as a rule, active = well fitted inhibition curve with a large enough effect; inconclusive = small, poorly fitted or top-dose-only effect, or effect the other way; inactive = flat fitted curve, though single readings scatter.
Potency is the fitted concentration of half-maximal effect.

The target of the experiment is D(1A) dopamine receptor (Homo sapiens) (UniProt P21728). Put plainly: HTS Assay for Allosteric Agonists of the Human D1 Dopamine Receptor: Primary Screen for Antagonists (AID 488983). Note: nearly all actives have a fitted effect of over 65% in size. The settings on record: D1 receptor cell assay, antagonist mode, qHTS titration; series mostly up to 41.8 µM. From the text: Dopamine receptors (DARs) are involved in the etiology and/or therapy of a number of neuropsychiatric and endocrine disorders. For instance, all receptor-based antiparkinsonian drugs work via stimulating the […] DAR subtype whereas all FDA-approved antipsychotic agents are antagonists of this receptor. […] There are three different types of allosteric modulators that we are seeking, two of which will stimulate or augment receptor signaling, allosteric agonists and potentiators, while the third, allosteric antagonists, will attenuate receptor signaling. The present primary screening assay measures compound agonism by tracking calcium flux in a […], inducible Hek293 Trex D1 cell line.
Chain of D(1A) dopamine receptor (Homo sapiens) (P21728 whole entry, looked up): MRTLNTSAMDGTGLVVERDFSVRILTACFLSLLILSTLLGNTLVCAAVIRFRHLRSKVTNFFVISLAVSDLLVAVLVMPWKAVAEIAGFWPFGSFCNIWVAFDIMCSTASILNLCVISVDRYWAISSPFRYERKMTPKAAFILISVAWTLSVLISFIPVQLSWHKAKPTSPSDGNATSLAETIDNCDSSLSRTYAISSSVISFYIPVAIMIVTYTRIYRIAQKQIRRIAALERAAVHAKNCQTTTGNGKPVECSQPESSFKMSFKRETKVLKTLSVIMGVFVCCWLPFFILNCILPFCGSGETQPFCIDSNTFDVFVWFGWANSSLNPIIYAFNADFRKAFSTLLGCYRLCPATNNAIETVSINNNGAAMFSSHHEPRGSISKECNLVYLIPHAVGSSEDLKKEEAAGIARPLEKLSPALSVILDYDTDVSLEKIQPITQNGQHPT
Freshly passaged cells are plated in 1536 well black, clear bottom plates at a density of 4000 cells/well in 3 ul of complete media containing 1x tetracycline inducer. After an overnight incubation at 30 C in 5% CO2, cells are loaded with 2 ul of the no wash Calcium Assay Kit (ABD Bioquest) and incubated at room temperature for 30 to 90 minutes. A 10 cycle (1 second/cycle) baseline measurement is taken and then the FDSS online 1536 pintool delivers 23 nl of compound library (as well as dopamine controls) to the plate. The plate is measured for kinetically at 1 cycle/sec for 180 seconds and is considered to be the agonist portion of the assay (eg, compounds which activate a positive calcium response during this portion are flagged as potential agonists). Following the 180 second read, 1 ul of an EC80 of dopamine is delivered by an onboard pipette head. Measurements are taken kinetically for an additional 180 seconds.
For orientation: qHTS replaces the single test concentration by a dilution series.
Consider `NS(=O)(=O)c1cc2c(cc1Cl)NC(C1CC3C=CC1C3)NS2(=O)=O` (stereo not given), for which the Potency entry was “inactive”.

For the compound `CC(=O)Nc1nnc(S(N)(=O)=O)s1`, the Potency result is “inactive”.

On to `C[C@@H](O)[C@H]1C(=O)N2C(C(=O)O)=C(SCCN=CN)C[C@H]12`, for which the Potency result was “inactive”.

With `NC1=NCC2c3ccccc3Cc3ccccc3N12` (stereo not given), the Potency was 15.8 µM (active).

As to `C[C@]12CCC(=O)C=C1CC[C@@H]1[C@@H]2CC[C@@]2(C)[C@H]1CC[C@]2(O)C(=O)CO`, the Potency entry was “inactive”.

On to `CNC1(C)C2CCC(C2)C1(C)C` (stereo not given), for which the Potency result is “inactive”.

On to `CCCOc1ccccc1-c1nc2n[nH]nc2c(=O)[nH]1`, for which the Potency entry was “inactive”.

With `Fc1ccc(C(c2ccc(F)cc2)N2CCN(C/C=C/c3ccccc3)CC2)cc1`, the Potency result is “inactive”.

Consider `COc1cc(C(=O)OCCCN2CCCN(CCCOC(=O)c3cc(OC)c(OC)c(OC)c3)CC2)cc(OC)c1OC`, for which the Potency entry is “inactive”.

For the compound `CCO/C([O-])=N/c1c[n+](N2CCOCC2)no1`, the Potency result is “inactive”.

On to `Cc1cc(C)c(/C=C2\C(=O)Nc3ccccc32)[nH]1`, for which the Potency entry is “inactive”.

As to `CSc1ccc(C(=O)c2[nH]c(=O)[nH]c2C)cc1`, the Potency result is “inactive”.

For the compound `COCCOC(=O)C1=C(C)NC(C)=C(C(=O)OC(C)C)C1c1cccc([N+](=O)[O-])c1` (stereo not given), the Potency result was “inactive”.

`COC(=O)C1=C(C)NC(C)=C(C(=O)OCCN(C)Cc2ccccc2)C1c1cccc([N+](=O)[O-])c1` (stereo not given): the Potency is 7.08 µM (active).

As to `N[C@@H](COP(=O)(O)O)C(=O)O`, the Potency entry was “inactive”.

For the compound `CCN(CC)CCNC(=O)c1cc(S(C)(=O)=O)ccc1OC`, the Potency entry is “inactive”.

For `C[C@]12CCC(=O)C=C1CC[C@@H]1[C@@H]2C(=O)C[C@@]2(C)[C@H]1CC[C@]2(O)C(=O)CO`, the Potency result was “inactive”.

In the case of `Cc1ccc(Cl)c(Nc2ccccc2C(=O)O)c1Cl`, the Potency entry is “inactive”.

Turning to `NC(=O)c1cn(Cc2c(F)cccc2F)nn1`, the Potency result is “inactive”.

`CN=C(NC#N)NCCSCc1nc[nH]c1C`: the Potency entry is “inactive”.

On to `C(=C\c1ccccc1)/CN1CCN(C(c2ccccc2)c2ccccc2)CC1`, for which the Potency result was “inactive”.

With `C[N+](C)(C)CCCCCCCCCC[N+](C)(C)C`, the Potency result is “inactive”.

In the case of `CCOC(=O)C1=C(C)NC(C)=C(C(=O)OC)C1c1cccc(Cl)c1Cl` (stereo not given), the Potency result is “inactive”.

Consider `O=C(O)CN(CCOCCOCCN(CC(=O)O)CC(=O)O)CC(=O)O`, for which the Potency result was “inactive”.

In the case of `Cc1scc2c1N(C(=O)CN1CCN(C)CC1)c1ccccc1NC2=O`, the Potency result was “inactive”.

With `CCCCCN(CCCCC)C(=O)C(CCC(=O)O)NC(=O)c1ccc(Cl)c(Cl)c1` (stereo not given), the Potency entry was “inactive”.

On to `C=CCc1ccccc1OCC(O)CNC(C)C` (stereo not given), for which the Potency entry is “inactive”.

With `CN(C)CCCN1c2ccccc2Sc2ccc(C(F)(F)F)cc21`, the Potency is 1.26 µM (active).

In the case of `CN(C)CC[C@@H](c1ccc(Br)cc1)c1ccccn1`, the Potency result was “inactive”.

As to `COc1ccc([C@@H]2Sc3ccccc3N(CCN(C)C)C(=O)[C@@H]2OC(C)=O)cc1`, the Potency result was “inactive”.

Regarding `CN(C)C(=O)Oc1cccc([N+](C)(C)C)c1`, the Potency result is “inactive”.

`CCCN(CCC)CCc1cccc2c1CC(=O)N2`: the Potency entry is “inactive”.

Regarding `CC(C)NCC(O)c1cc(O)cc(O)c1` (stereo not given), the Potency entry was “inactive”.

With `OC(CCN1CCCCC1)(c1ccccc1)C1CCCCC1` (stereo not given), the Potency result was “inactive”.

As to `Nc1nc(N)c2nc(-c3ccccc3)c(N)nc2n1`, the Potency entry was “inactive”.

Take `CCCN(CCC)C(=O)C(CCC(=O)O)NC(=O)c1ccccc1` (stereo not given): the Potency entry was “inactive”.

For `O=c1[nH]c(=O)n([C@H]2C[C@H](O)[C@@H](CO)O2)cc1Br`, the Potency entry is “inactive”.

For `CCN(Cc1ccncc1)C(=O)C(CO)c1ccccc1` (stereo not given), the Potency entry was “inactive”.

With `CN(C)CCOC(=O)COc1ccc(Cl)cc1`, the Potency entry was “inactive”.

Consider `CN1CCN(C2=Nc3ccccc3Oc3ccc(Cl)cc32)CC1`, for which the Potency was 0.398 µM (active).
